Among all 310,000 compounds or so, about 14,000 (4.5%) showed an effect of 50% or more. The effect is printed as a negative number. The list comes from a sample in which strong results are over-represented; it also holds similar structures and randomly drawn compounds.
The molecules below were run against human ether-à-go-go-related gene (hERG) potassium channel (human, UniProt Q12809) (assay: primary screen, population patch clamp on CHO cells stably expressing hERG; higher = less effect of the substance).
Chain of human ether-à-go-go-related gene (hERG) potassium channel (Q12809 whole entry, looked up): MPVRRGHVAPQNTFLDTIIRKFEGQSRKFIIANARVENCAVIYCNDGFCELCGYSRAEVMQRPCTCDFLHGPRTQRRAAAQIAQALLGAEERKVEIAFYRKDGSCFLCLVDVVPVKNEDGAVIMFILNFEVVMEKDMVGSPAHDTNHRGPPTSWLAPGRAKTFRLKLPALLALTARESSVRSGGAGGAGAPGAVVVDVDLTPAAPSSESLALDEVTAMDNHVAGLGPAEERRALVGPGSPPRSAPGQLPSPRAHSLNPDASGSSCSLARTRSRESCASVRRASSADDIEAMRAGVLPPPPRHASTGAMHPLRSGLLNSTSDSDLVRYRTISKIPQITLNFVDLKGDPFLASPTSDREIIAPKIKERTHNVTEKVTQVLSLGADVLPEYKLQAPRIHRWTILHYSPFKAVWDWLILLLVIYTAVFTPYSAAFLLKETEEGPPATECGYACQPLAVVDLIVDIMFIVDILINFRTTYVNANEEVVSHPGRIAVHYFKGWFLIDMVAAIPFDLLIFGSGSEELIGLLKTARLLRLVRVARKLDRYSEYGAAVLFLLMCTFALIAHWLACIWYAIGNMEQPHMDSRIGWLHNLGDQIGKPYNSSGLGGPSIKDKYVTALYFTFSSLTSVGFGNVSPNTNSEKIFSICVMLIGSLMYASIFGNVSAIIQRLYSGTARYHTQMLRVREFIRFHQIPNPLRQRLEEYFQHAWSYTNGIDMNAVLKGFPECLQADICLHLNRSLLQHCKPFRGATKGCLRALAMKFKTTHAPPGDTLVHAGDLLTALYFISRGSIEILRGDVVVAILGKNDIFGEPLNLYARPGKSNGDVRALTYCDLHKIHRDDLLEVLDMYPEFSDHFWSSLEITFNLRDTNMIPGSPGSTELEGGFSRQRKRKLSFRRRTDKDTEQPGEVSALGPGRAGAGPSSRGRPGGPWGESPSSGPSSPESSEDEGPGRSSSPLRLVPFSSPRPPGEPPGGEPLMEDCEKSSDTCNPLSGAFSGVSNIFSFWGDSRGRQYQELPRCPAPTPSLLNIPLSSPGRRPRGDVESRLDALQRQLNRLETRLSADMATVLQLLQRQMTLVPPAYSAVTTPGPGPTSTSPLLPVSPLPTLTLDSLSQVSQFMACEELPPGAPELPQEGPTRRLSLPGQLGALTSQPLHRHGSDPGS
For `Cc1ccnc(NC(=O)Cc2ccc([N+](=O)[O-])cc2)c1`, the “hERG current change (%, negative = inhibition) at 10uM” value was -12.4%.
For `COc1cc(C(=O)Nc2ccc(Br)cc2C(=O)c2ccccc2)cc(OC)c1OC`, the “hERG current change (%, negative = inhibition) at 10uM” value was 12.4%.
With `Cc1cc(=O)oc2c(C)c(OCC(=O)N3CCN(c4ccc(F)cc4)CC3)ccc12` the “hERG current change (%, negative = inhibition) at 10uM” value was -65.9%.
`COc1ccc(C)cc1NC(=O)CN1C(=O)COc2ccc(S(=O)(=O)N3CCC(C)CC3)cc21` was tested, and the “hERG current change (%, negative = inhibition) at 10uM” value was 26.3%.
`Cl.O=C(NCCCN1CCOCC1)C(=O)c1c[nH]c2ccccc12` was tested, and the “hERG current change (%, negative = inhibition) at 10uM” value was -3.03%.
With `O=c1oc2cc(O)c(Cl)cc2c2ccccc12` the “hERG current change (%, negative = inhibition) at 10uM” value was 3.98%.
In the case of `NCCSc1c(-c2ccc(Cl)cc2)[nH]c2ccccc12`, the “hERG current change (%, negative = inhibition) at 10uM” value was -84.3%.
`Nc1ccc2c(c1)ncn2CCCn1cnc2cc(N)ccc21` was tested, and the “hERG current change (%, negative = inhibition) at 10uM” value was -14.7%.
With `O=C(Cn1nc(C(=O)O)c2ccccc2c1=O)NCC1CCCO1` (stereo not shown) the “hERG current change (%, negative = inhibition) at 10uM” value was 20%.
`Cc1cccc(-c2noc(CNC(=O)Nc3ccc(F)cc3)n2)c1` was tested, and the “hERG current change (%, negative = inhibition) at 10uM” value was 8.56%.
With `O=C(c1ccccc1F)N1CCN(c2ccc([N+](=O)[O-])c(NCc3cccnc3)c2)CC1` the “hERG current change (%, negative = inhibition) at 10uM” value was -45.5%.
For `O=[N+]([O-])c1cc(Cl)cc(/C=N/NC(=S)Nc2ccc(S(=O)(=O)N3CCOCC3)cc2)c1O`, the “hERG current change (%, negative = inhibition) at 10uM” value was 14.3%.
With `Cc1cc2cc3c(C)cc(=O)oc3c(C)c2o1` the “hERG current change (%, negative = inhibition) at 10uM” value was 19.8%.
`Cc1ccccc1NC(=O)CSc1nnc(-c2ccccc2)n1-c1ccccc1` was tested, and the “hERG current change (%, negative = inhibition) at 10uM” value was -51.4%.
With `CC1CN(c2nc3c(c(=O)n(Cc4ccc(Cl)c(Cl)c4)c(=O)n3C)n2C)CC(C)O1` (stereo not shown) the “hERG current change (%, negative = inhibition) at 10uM” value was -35.7%.
In the case of `C=CCNC(=O)C1CCN(c2cnccn2)CC1`, the “hERG current change (%, negative = inhibition) at 10uM” value was 27.8%.
`Cc1cccc(NC(=O)CSc2nnc(Cn3cnc4ccccc43)o2)c1` was tested, and the “hERG current change (%, negative = inhibition) at 10uM” value was -9.07%.
With `CS(=O)(=O)O.O=C(O)c1ccc2c(c1)c1c3n2CCNC3CCC1` (stereo not shown) the “hERG current change (%, negative = inhibition) at 10uM” value was 20.7%.
For `CNc1cncc(C(=O)O)c1`, the “hERG current change (%, negative = inhibition) at 10uM” value was 7.43%.
In the case of `CCC(=O)c1ccc(OCC(=O)NCC2COc3ccccc3O2)cc1` (stereo not shown), the “hERG current change (%, negative = inhibition) at 10uM” value was -25.5%.
`CCOc1cccc(C(=O)NC(=S)Nc2ccc(N3CCCC3)cc2)c1` was tested, and the “hERG current change (%, negative = inhibition) at 10uM” value was 10.8%.
For `CCOC(=O)c1[nH]cnc1C(=O)O`, the “hERG current change (%, negative = inhibition) at 10uM” value was -2.12%.
For `CC(C)c1nnc(NC(=O)c2nc(S(=O)(=O)Cc3ccccc3F)ncc2Cl)s1`, the “hERG current change (%, negative = inhibition) at 10uM” value was -5.79%.
In the case of `O=C(Cn1nc(-c2ccccc2)ccc1=O)N1CCCCC1`, the “hERG current change (%, negative = inhibition) at 10uM” value was -61.6%.
`N#Cc1sc2nc(-c3cccs3)cc(-c3ccc(Cl)cc3)c2c1N` was tested, and the “hERG current change (%, negative = inhibition) at 10uM” value was -2.05%.
With `COc1ccc(S(=O)(=O)N(CC(=O)Nc2ccccc2C(=O)N2CCOCC2)c2ccc(F)cc2)cc1` the “hERG current change (%, negative = inhibition) at 10uM” value was -57%.
With `O=C(CCN1C(=O)COc2ccccc21)N1CCN(c2ccccc2)CC1` the “hERG current change (%, negative = inhibition) at 10uM” value was -15%.
`Cc1ccc2c(c1)C(c1ccccc1)N(C(=O)c1ccccc1[N+](=O)[O-])CC(=O)N2` (stereo not shown) was tested, and the “hERG current change (%, negative = inhibition) at 10uM” value was -40.5%.
In the case of `O=C(CN1C(=O)/C(=C/c2ccccc2)SC1=S)Nc1ncc(Cc2ccccc2)s1`, the “hERG current change (%, negative = inhibition) at 10uM” value was 7.31%.
For `CCN1C(=NCCOC)N[C@@H](c2cccs2)C(C(=O)OC)=C1C`, the “hERG current change (%, negative = inhibition) at 10uM” value was -5.96%.
`O=C(Nc1cnc2ccccn2c1=O)c1ccc(Cl)cc1` was tested, and the “hERG current change (%, negative = inhibition) at 10uM” value was -23%.
`O=C(c1cc2ncc(CCCl)cn2n1)N1CCCCCC1` was tested, and the “hERG current change (%, negative = inhibition) at 10uM” value was 8.53%.
With `O=C1CC(N2CCN(c3ccc(F)cc3)CC2)C(=O)N1c1ccc(F)cc1` (stereo not shown) the “hERG current change (%, negative = inhibition) at 10uM” value was 1.07%.
For `CCCn1c(SCc2nc(-c3cccs3)no2)nnc1-c1ccncc1`, the “hERG current change (%, negative = inhibition) at 10uM” value was -4.13%.
`COc1ccc(-n2nc(C(=O)NCC(=O)NC(C)C)c3ccccc3c2=O)cc1Cl` was tested, and the “hERG current change (%, negative = inhibition) at 10uM” value was 4.05%.
With `CCC1CCc2sc(C(=O)N(C)CC(=O)Nc3ccc(OC)cc3)cc2C1` (stereo not shown) the “hERG current change (%, negative = inhibition) at 10uM” value was -18.2%.
`COc1ccccc1C1C(C(=O)c2sc(C)nc2C)=C(O)C(=O)N1CCN1CCOCC1` (stereo not shown) was tested, and the “hERG current change (%, negative = inhibition) at 10uM” value was 4.26%.
In the case of `O=C(CSc1nnc(-c2cnccn2)n1Cc1ccco1)c1ccccc1`, the “hERG current change (%, negative = inhibition) at 10uM” value was -16.3%.
For `O=C(CCn1nc(-c2ccccc2)ccc1=O)NCCCN1CCCCCC1`, the “hERG current change (%, negative = inhibition) at 10uM” value was -73%.
In the case of `COC(=O)Cn1ccc2cc(S(=O)(=O)N3CCCCC3)ccc21`, the “hERG current change (%, negative = inhibition) at 10uM” value was -8.73%.
In the case of `COc1ccc(-c2onc(C)c2-c2cnn(-c3ccccc3)c2)c(O)c1`, the “hERG current change (%, negative = inhibition) at 10uM” value was 3.71%.
`COC(=O)c1[nH]c(C)c(/C(O)=C2\C(=O)C(=O)N(CCN(C)C)C2c2ccccc2OC)c1C` (stereo not shown) was tested, and the “hERG current change (%, negative = inhibition) at 10uM” value was 15.3%.
`COc1cc(/C=N/NC(=O)CNC(=O)c2ccco2)ccc1O` was tested, and the “hERG current change (%, negative = inhibition) at 10uM” value was 7.95%.
With `COc1cc(C)c(CN2CCC(Cc3ccccc3)CC2)cc1C` the “hERG current change (%, negative = inhibition) at 10uM” value was -45.3%.
For `COc1ccc(CC(=O)N2CCN(c3ccccc3)CC2)cc1OC`, the “hERG current change (%, negative = inhibition) at 10uM” value was 18.4%.
With `O=[N+]([O-])c1ccc(N=Nc2c(Cl)cc(O)cc2Cl)cc1` the “hERG current change (%, negative = inhibition) at 10uM” value was 18.2%.
With `O=C(/C=C/c1ccccc1Cl)N(Cc1cccs1)C1CCS(=O)(=O)C1` (stereo not shown) the “hERG current change (%, negative = inhibition) at 10uM” value was -31.5%.
For `CCc1ccc(-c2ccc(SCc3ccccn3)nn2)cc1`, the “hERG current change (%, negative = inhibition) at 10uM” value was 3.91%.
`CCN1CCN(c2nc(Nc3cccc(OC)c3)nc(N)c2[N+](=O)[O-])CC1` was tested, and the “hERG current change (%, negative = inhibition) at 10uM” value was -73.3%.
For `Br.COc1ccc(C2=CSC3=NCCN23)cc1`, the “hERG current change (%, negative = inhibition) at 10uM” value was -6.09%.
With `Nc1cccc(NP(=O)(c2ccccc2)c2ccccc2)c1` the “hERG current change (%, negative = inhibition) at 10uM” value was 11.7%.
In the case of `CC(C)(C)C(=O)Nc1ccc(F)cc1[N+](=O)[O-]`, the “hERG current change (%, negative = inhibition) at 10uM” value was 5.56%.
For `Cl.ON=C1c2cc(OCCN3CCCCC3)ccc2-c2ccc(OCCN3CCCCC3)cc21`, the “hERG current change (%, negative = inhibition) at 10uM” value was -58.1%.
With `Cn1c(SCC(=O)N2CCOCC2)nnc1-c1ccncc1` the “hERG current change (%, negative = inhibition) at 10uM” value was 16.3%.
With `O=C1NCN(c2ccccc2)C12CCNCC2` the “hERG current change (%, negative = inhibition) at 10uM” value was 3.05%.

Reference: publication PMC4336329 (PLoS ONE, 2015)
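Also: peak tail current of the secondary pulse compared with the same well before compound.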
